Results: PubChem BioAssay
Values joined by “and” are separate entries in the source; they are usually repeats but may differ in a detail not shown here. Equal entries are not always repeated. Active and inactive are the calls of the source.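 The calls were made as follows, unless noted: active = compounds whose cell count with miR-34 switched on is under 0.7 times the count with it off; inactive = the rest.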

Key:
[1] = hESC survival regulators, cell-based (AID 493140; call rule not given here;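 also: cells exposed to compounds for four days before counting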); settings: human embryonic stem cell survival screen; stronger effect = higher value
[2] = liver-stage malaria parasite growth inhibition, primary screen, cell-based, HepG2, luciferase luminescence, HepG2 viability (AID 624349; in the data active = parasite load remaining mostly below about 12%, no sharp cut-off; inactive = mostly above about 10%;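 also: 100% = mean of DMSO negative control wells on the same plate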); settings: P. berghei liver stage in HepG2, luciferase luminescence, concentration not given here; parasite load remaining: stronger effect = lower value; viability: measured here: HepG2 viability without parasites
[3] = stimulators of nuclear beta-catenin in C2C12, primary screen, imaging, WNT3A-conditioned medium, mouse C2C12, NPC library (AID 1117326; in the data active = nuclear beta-catenin stimulation mostly above about 4.2%, no sharp cut-off; inactive = mostly below about 10%); settings: stronger effect = higher value
[4] = stimulators of insulin release from INS-1E, primary screen, cell-based, 5 mM glucose, NPC library (AID 1117329;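 active = compound raises insulin release from rat beta cells at 5 mM glucose, no numeric limit stated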); settings: rat INS-1E insulin secretion, at 10 µM, stronger effect = higher value
[5] = growth inhibition of GSK3B-pretreated HCT116 cells – cell-based, CellTiter-Glo, 0.2 to 20 µM (AID 1117336;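 active = compounds lowering colon cancer cell viability after pretreatment blocking the GSK3B kinase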); settings: HCT116 viability after GSK3B inhibitor, at 20 µM, stronger effect = higher value
[6] = inhibition of endothelial tube formation, primary screen, imaging, VEGF stimulated, CD31 staining, tube area, NPC library (AID 1117340;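 active = compound that reduces growth-factor-driven endothelial tube area in a mixed cell culture, no cutoff stated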); settings: VEGF-stimulated ADSC/ECFC co-culture, at 10 µM, stronger effect = higher value
[7] = glucagon-like peptide 1 release enhancers, primary assay, NCI-H716 cell line, NPC library (AID 1117341;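 active = compound raises GLP1 secretion from the human gut endocrine cells, with no numeric limit stated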); settings: NCI-H716 cells, at 10 µM, stronger effect = higher value
[8] = HCT116 colon cancer cell growth inhibition, primary screen, CellTiter-Glo luminescence, NPC library (AID 1117342;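 active = compounds that lower survival of HCT116 colon cancer cells in the luminescence readout, no numeric limit stated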); settings: at 20 µM (top of the series)
[9] = CellTiter-Glo luminescent readout of SW480 viability loss, NPC library primary (AID 1117343;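 active = compounds that lower viability of the colon cancer cells in the luminescence readout, with no numeric limit stated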); settings: CellTiter-Glo luminescence; at 20 µM (top of the series) unless noted
[10] = decreased DLD-1 cellular survival, CellTiter-Glo luminescent readout, NPC compound collection, primary HTS (AID 1117346;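 active = compounds that lower survival of DLD-1 colon cancer cells in the luminescence readout, no cutoff given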); settings: DLD-1 viability, CellTiter-Glo luminescence; at 20 µM (top of the series)
[11] = differential killing of epithelial or mesenchymal cells, primary screen, imaging, PC-3E GFP, TEM4-18 mCherry, co-culture (AID 1345086;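 active = compounds killing one labelled cell type while sparing the other, by normalised counts and ratio limits, not self-fluorescent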;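 as to all read-outs here: cells exposed to compound for 72 h before imaging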;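 as to red/green cell ratio (normalised): normalised mesenchymal count divided by normalised epithelial count so high means epithelial killing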); settings: imaging cell counts, at 1 µM; for red/green cell ratio (normalised): actives lie on both sides, counts scaled to control wells, 1 = unselective
[12] = sensitizers of A549 cells to miR-34 induction, primary screen, imaging, A549 dox-inducible miR-34, nuclei and caspase counts (AID 1347080); settings: A549 miR-34 inducible, Hoechst nuclei count, 48 h
[13] = survival rescue of mitochondrial mutant cells in low glucose, primary screen, MELAS cybrids, Rieske KO mouse fibroblasts, CellTiter-Glo (AID 1508586;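 active = mean z-score across replicates of 1.96 or higher in either the MELAS or the Rieske mutant cell line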;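 also: z relative to plate mean and SD of compound and empty wells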)
[14] = target: NAD(+) hydrolase SARM1 (Homo sapiens) (UniProt Q6SZW1); assay: SARM1 TIR NADase inhibitors, cell lysate, NAD-Glo luminescence (AID 1508614;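 active = compound whose remaining NAD level is above about 45 nM, limit read from the data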;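 also: higher remaining NAD means stronger inhibition of SARM1 NADase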); settings: SAM-TIR HEK293T lysate NADase, at 1 µM, stronger effect = higher value
[15] = measured here: epithelial PC-3E GFP cell survival
[16] = measured here: mesenchymal TEM4-18 mCherry cell survival
[17] = stronger effect = lower value, cell number ratio, induced over uninduced
[18] = measured here: relative caspase fold change +Dox/-Dox
[19] = measured here: total cells with miR-34 induction, stronger effect = lower value
[20] = measured here: total cells without miR-34 induction
[21] = MELAS cybrid survival, CellTiter-Glo 48 h, stronger effect = higher value
[22] = Rieske KO mouse fibroblast survival, CellTiter-Glo 72 h

Sequence of NAD(+) hydrolase SARM1 (Homo sapiens) (Q6SZW1 whole entry, looked up): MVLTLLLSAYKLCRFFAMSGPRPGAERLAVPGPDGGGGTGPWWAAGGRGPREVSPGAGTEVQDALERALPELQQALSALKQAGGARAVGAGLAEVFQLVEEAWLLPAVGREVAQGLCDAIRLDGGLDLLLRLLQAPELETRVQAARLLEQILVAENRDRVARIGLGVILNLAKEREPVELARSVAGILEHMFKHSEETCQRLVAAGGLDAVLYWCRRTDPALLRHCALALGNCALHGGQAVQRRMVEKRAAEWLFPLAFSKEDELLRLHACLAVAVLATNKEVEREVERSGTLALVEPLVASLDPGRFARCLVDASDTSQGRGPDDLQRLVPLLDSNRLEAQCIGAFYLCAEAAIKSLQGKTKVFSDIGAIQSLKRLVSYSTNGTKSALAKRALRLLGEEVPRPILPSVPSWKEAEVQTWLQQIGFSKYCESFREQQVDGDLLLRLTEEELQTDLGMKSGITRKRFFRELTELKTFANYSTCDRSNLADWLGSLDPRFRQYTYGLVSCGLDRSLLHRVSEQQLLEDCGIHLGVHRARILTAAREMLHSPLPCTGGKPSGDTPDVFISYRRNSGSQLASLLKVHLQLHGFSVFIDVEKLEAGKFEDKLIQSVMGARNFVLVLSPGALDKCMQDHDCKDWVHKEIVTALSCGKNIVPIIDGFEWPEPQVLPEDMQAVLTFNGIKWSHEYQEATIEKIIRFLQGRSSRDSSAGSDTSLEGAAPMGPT

In the case of `CCN(CC)CCc1nc(-c2ccccc2)no1`, the survival [1] is reported as 3.33 (inactive), the parasite load remaining [2] is reported as 66.5% (inactive) and the viability [2] is reported as 105%. For the same compound, the nuclear beta-catenin stimulation ([3]; at 10 µM) was 2% (inactive), the nuclear beta-catenin stimulation ([3]; stimulation, at 2 µM) was 1.3% and the insulin secretion stimulation [4] was -0.7% (inactive). For the same compound, the viability decrease [5] was -19.4% (inactive), the tube area decrease [6] was -1% (inactive) and the GLP1 secretion stimulation [7] was 3.1% (inactive). The inhibition of viability [8] was -2.53% (inactive), the viability decrease (inhibition) [9] was 10% (inactive) and the viability decrease (inhibition) [10] was -2.9% (inactive). The red/green cell ratio (normalised) [11] was 0.94 (inactive), the normalised cell number [11, 15] was 1.14 and the normalised cell number [11, 16] was 1.07. The fold change [12, 17] was 0.948 (inactive) and 0.876 (inactive), the fold change [12, 18] was 0.926 and 0.982 and the cell count [12, 19] was 8840 and 9090. The cell count [12, 20] was 9330 and 10400, the z-score [13, 21] was 0.0836 (inactive) and the z-score [13, 22] was -0.0837. For the same compound, the remaining NAD [14] was 10 nM (inactive).

With `Cc1ncc(CO)c(CO)c1O` the survival [1] was 7.67 (inactive), the parasite load remaining [2] was 121% (inactive) and 68.6% (inactive) and 52.2% (inactive) and the viability [2] was 108% and 75.6% and 94.6%. For the same compound, the nuclear beta-catenin stimulation ([3]; at 10 µM) was 0.1% (inactive), the nuclear beta-catenin stimulation ([3]; stimulation, at 2 µM) was 0.9% and the insulin secretion stimulation [4] was -1.8% (inactive). The viability decrease [5] was 4.5% (inactive), the tube area decrease [6] was -14.1% (inactive) and the GLP1 secretion stimulation [7] was 3.1% (inactive). For the same compound, the inhibition of viability [8] was -18.3% (inactive), the viability decrease (inhibition) [9] was 23.7% (inactive) and the viability decrease (inhibition) [10] was 3.95% (inactive). The red/green cell ratio (normalised) [11] was 0.91 (inactive), the normalised cell number [11, 15] was 1.07 and the normalised cell number [11, 16] was 0.97. The fold change [12, 17] was 0.859 (inactive) and 0.971 (inactive) and 0.904 (inactive), the fold change [12, 18] was 1.28 and 0.606 and 6.28 and the cell count [12, 19] was 9040 and 7900 and 12400. For the same compound, the cell count [12, 20] was 10500 and 8140 and 13700, the z-score [13, 21] was -0.22 (inactive) and 0.248 (inactive) and the z-score [13, 22] was -0.0864 and 0.109. The remaining NAD [14] was 10 nM (inactive).

For `O=C(NCC(O)CO)c1c(I)c(C(=O)NCC(O)CO)c(I)c(N(CCO)C(=O)CO)c1I` (stereo unspecified), the survival [1] was 5.33 (inactive), the parasite load remaining [2] was 117% (inactive) and the viability [2] was 103%. For the same compound, the nuclear beta-catenin stimulation ([3]; at 10 µM) was 0.6% (inactive), the nuclear beta-catenin stimulation ([3]; stimulation, at 2 µM) was 1.1% and the insulin secretion stimulation [4] was 2.2% (inactive). The viability decrease [5] was -0.3% (inactive), the tube area decrease [6] was -24.3% (inactive) and the GLP1 secretion stimulation [7] was -2.6% (inactive). The inhibition of viability [8] was 50.9% (active), the viability decrease (inhibition) [9] was 15.5% (inactive) and the viability decrease (inhibition) [10] was 27.9% (inactive). The red/green cell ratio (normalised) [11] was 0.86 (inactive), the normalised cell number [11, 15] was 1.25 and the normalised cell number [11, 16] was 1.07. For the same compound, the fold change [12, 17] was 0.865 (inactive), the fold change [12, 18] was 1.27 and the cell count [12, 19] was 8520. For the same compound, the cell count [12, 20] was 9850, the z-score [13, 21] was -0.49 (inactive) and the z-score [13, 22] was -1.02. For the same compound, the remaining NAD [14] was 10 nM (inactive).

In the case of `CC1(O)CCC(C(C)(C)O)CC1` (stereo unspecified), the nuclear beta-catenin stimulation ([3]; at 10 µM) is reported as -0.3% (inactive), the nuclear beta-catenin stimulation ([3]; stimulation, at 2 µM) is reported as 1.1% and the insulin secretion stimulation [4] is reported as 1.4% (inactive). For the same compound, the viability decrease [5] was -1.3% (inactive), the tube area decrease [6] was 2.4% (inactive) and the GLP1 secretion stimulation [7] was -5.3% (inactive). The inhibition of viability [8] was 1.1% (inactive), the viability decrease (inhibition) [9] was 5.7% (inactive) and the viability decrease (inhibition) [10] was -8.9% (inactive). For the same compound, the red/green cell ratio (normalised) [11] was 1.09 (inactive), the normalised cell number [11, 15] was 0.89 and the normalised cell number [11, 16] was 0.97. The fold change [12, 17] was 0.976 (inactive), the fold change [12, 18] was 0.869 and the cell count [12, 19] was 8640. For the same compound, the cell count [12, 20] was 8850 and the remaining NAD [14] was 10 nM (inactive).

With `CCCCCCC[N+](CC)(CC)CCCCc1ccc(Cl)cc1` the survival [1] was 0.5 (inactive), the parasite load remaining [2] was 34.3% (inactive) and 96.8% (inactive) and the viability [2] was 48.5% and 90.6%. The nuclear beta-catenin stimulation ([3]; at 10 µM) was 1.5% (inactive), the nuclear beta-catenin stimulation ([3]; stimulation, at 2 µM) was 0.5% and the insulin secretion stimulation [4] was 1% (inactive). For the same compound, the viability decrease [5] was 95.1% (active), the tube area decrease [6] was 83.4% (active) and the GLP1 secretion stimulation [7] was 7.2% (inactive). The inhibition of viability [8] was 79.1% (active), the viability decrease (inhibition) [9] was 60.9% (active) and the viability decrease (inhibition) [10] was 75.4% (active). For the same compound, the red/green cell ratio (normalised) [11] was 0.92 (inactive), the normalised cell number [11, 15] was 0.97 and the normalised cell number [11, 16] was 0.89. The fold change [12, 17] was 0.718 (inactive), the fold change [12, 18] was 1.54 and the cell count [12, 19] was 6720. The cell count [12, 20] was 9350, the z-score [13, 21] was -3 (inactive) and the z-score [13, 22] was -0.71.

In the case of `CC(=O)Nc1ccc(C(=O)O)cc1`, the nuclear beta-catenin stimulation ([3]; at 10 µM) is reported as -0.6% (inactive), the nuclear beta-catenin stimulation ([3]; stimulation, at 2 µM) is reported as 0.4% and the insulin secretion stimulation [4] is reported as -1.8% (inactive). The viability decrease [5] was -11.6% (inactive), the tube area decrease [6] was -12.7% (inactive) and the GLP1 secretion stimulation [7] was -0.1% (inactive). The inhibition of viability [8] was -18.3% (inactive), the viability decrease (inhibition) [9] was 13.7% (inactive) and the viability decrease (inhibition) [10] was 11.3% (inactive). For the same compound, the red/green cell ratio (normalised) [11] was 1.14 (inactive), the normalised cell number [11, 15] was 0.87 and the normalised cell number [11, 16] was 0.99. The fold change [12, 17] was 0.937 (inactive), the fold change [12, 18] was 1.06 and the cell count [12, 19] was 9250. For the same compound, the cell count [12, 20] was 9880 and the remaining NAD [14] was 10 nM (inactive).

In the case of `CC(C)COC(=O)c1ccc(N)cc1`, the nuclear beta-catenin stimulation ([3]; at 10 µM) is reported as 0.2% (inactive), the nuclear beta-catenin stimulation ([3]; stimulation, at 2 µM) is reported as 0.4% and the insulin secretion stimulation [4] is reported as -1.9% (inactive). The viability decrease [5] was -5.95% (inactive), the tube area decrease [6] was 0.5% (inactive) and the GLP1 secretion stimulation [7] was 0.9% (inactive). The inhibition of viability [8] was 6.2% (inactive), the viability decrease (inhibition) [9] was 61.3% (active) and the viability decrease (inhibition) [10] was 12.5% (inactive). For the same compound, the red/green cell ratio (normalised) [11] was 1.09 (inactive), the normalised cell number [11, 15] was 0.86 and the normalised cell number [11, 16] was 0.93. For the same compound, the fold change [12, 17] was 0.964 (inactive), the fold change [12, 18] was 0.986 and the cell count [12, 19] was 8750. The cell count [12, 20] was 9080 and the remaining NAD [14] was 10 nM (inactive).

In the case of `O=S(=O)(O)c1cc(I)c(O)c2ncccc12`, the nuclear beta-catenin stimulation ([3]; at 10 µM) is reported as -0.8% (inactive), the nuclear beta-catenin stimulation ([3]; stimulation, at 2 µM) is reported as -0.5% and the insulin secretion stimulation [4] is reported as -0.3% (inactive). The viability decrease [5] was 62.2% (active), the tube area decrease [6] was -5.5% (inactive) and the GLP1 secretion stimulation [7] was -2.6% (inactive). The inhibition of viability [8] was 41% (inactive), the viability decrease (inhibition) [9] was 77.9% (active) and the viability decrease (inhibition) [10] was 53.4% (active). For the same compound, the red/green cell ratio (normalised) [11] was 1 (inactive), the normalised cell number [11, 15] was 1.1 and the normalised cell number [11, 16] was 1.11. The fold change [12, 17] was 1.07 (inactive), the fold change [12, 18] was 0.778 and the cell count [12, 19] was 5970. For the same compound, the cell count [12, 20] was 5570 and the remaining NAD [14] was 10 nM (inactive).

For `Cc1cccc(C)c1NC(=O)CN1CCN(CCCC(c2ccc(F)cc2)c2ccc(F)cc2)CC1`, the survival [1] was 2.42 (inactive), the parasite load remaining [2] was 135% (inactive) and 49% (inactive) and the viability [2] was 101% and 79.5%. The nuclear beta-catenin stimulation ([3]; at 10 µM) was 4.7% (inactive), the nuclear beta-catenin stimulation ([3]; stimulation, at 2 µM) was 1.2% and the insulin secretion stimulation [4] was -1.1% (inactive). For the same compound, the viability decrease [5] was 99.6% (active), the tube area decrease [6] was 82.9% (active) and the GLP1 secretion stimulation [7] was -2.6% (inactive). For the same compound, the inhibition of viability [8] was 99.7% (active), the viability decrease (inhibition) [9] was 97.6% (active) and the viability decrease (inhibition) [10] was 102% (active). The red/green cell ratio (normalised) [11] was 1.02 (inactive), the normalised cell number [11, 15] was 1.1 and the normalised cell number [11, 16] was 1.13. The fold change [12, 17] was 0.884 (inactive), the fold change [12, 18] was 1.28 and the cell count [12, 19] was 8280. The cell count [12, 20] was 9370, the z-score [13, 21] was 0.335 (inactive) and the z-score [13, 22] was 0.284.
